Targets include ALX1 (Homo sapiens, UniProt Q15699 118-204, L144V); HESX1 (Homo sapiens, UniProt Q9UBX0 95-180, F115L); MSX2 (Homo sapiens, UniProt P35548 130-214, R199I).
Common to all, as to test: PBM; 200 nM protein, PBS
Common to all, as to details: dsDNA, one strand shown

Test [1] has as its target HOXB9 (Homo sapiens, UniProt P17482 171-250, T197M).
The target of test [2] is HOXA7 (Homo sapiens, UniProt P31268 116-202).
In test [3] the target is HOXB9 (Homo sapiens, UniProt P17482 171-250).
HOXB9 (Homo sapiens, UniProt P17482 171-250), sequence (P17482 171-250): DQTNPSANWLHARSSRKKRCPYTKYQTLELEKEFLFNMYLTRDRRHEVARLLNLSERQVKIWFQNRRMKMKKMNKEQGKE
In test [4] the target is HOXD13 (Homo sapiens, UniProt P35453 263-343, T313R).
HOXD13 (Homo sapiens, UniProt P35453 263-343, T313R), sequence (P35453 263-343 T313R): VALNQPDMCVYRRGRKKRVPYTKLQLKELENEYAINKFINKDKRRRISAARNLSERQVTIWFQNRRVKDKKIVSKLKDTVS
Test [5] has as its target HOXD13 (Homo sapiens, UniProt P35453 263-343).
Test [6] has as its target HOXD13 (Homo sapiens, UniProt P35453 263-343, T313A).
Test [7] addresses HOXB9 (Homo sapiens, UniProt P17482 171-250, R186Q).
Test [8] deals with HOXA7 (Homo sapiens, UniProt P31268 116-202, W177C).
HOXA7 (Homo sapiens, UniProt P31268 116-202, W177C), sequence (P31268 116-202 W177C): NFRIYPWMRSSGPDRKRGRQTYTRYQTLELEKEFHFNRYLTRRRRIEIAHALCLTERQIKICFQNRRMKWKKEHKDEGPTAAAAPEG
In test [9] the target is HOXC10 (Homo sapiens, UniProt Q9NYD6 254-340).
HOXC10 (Homo sapiens, UniProt Q9NYD6 254-340), sequence (Q9NYD6 254-340): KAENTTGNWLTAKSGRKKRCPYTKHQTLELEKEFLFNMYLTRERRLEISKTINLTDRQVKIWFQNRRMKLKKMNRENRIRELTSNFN
Test [10] concerns the target HOXC10 (Homo sapiens, UniProt Q9NYD6 254-340, K271E).
Test [11] has as its target ALX4 (Homo sapiens, UniProt Q9H161 200-286).
Test [12] concerns the target T1, PAX4 (Homo sapiens, UniProt O43316 9-242, R200K).
T1 sequence: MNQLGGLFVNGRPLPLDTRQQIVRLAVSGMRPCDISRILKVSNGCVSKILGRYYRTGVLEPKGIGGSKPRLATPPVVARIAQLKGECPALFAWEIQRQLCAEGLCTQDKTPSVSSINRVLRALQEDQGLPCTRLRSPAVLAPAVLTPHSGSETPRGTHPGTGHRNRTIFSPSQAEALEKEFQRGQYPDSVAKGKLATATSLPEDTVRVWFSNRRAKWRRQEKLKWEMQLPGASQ

The target of test [13] is PRRX1 (Homo sapiens, UniProt P54821 80-166, F113S).
PRRX1 (Homo sapiens, UniProt P54821 80-166, F113S), sequence (P54821 80-166 F113S): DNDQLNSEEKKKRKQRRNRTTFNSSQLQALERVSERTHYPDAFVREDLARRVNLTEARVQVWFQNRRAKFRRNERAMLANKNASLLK
Test [14] deals with T2, PAX4 (Homo sapiens, UniProt O43316 9-242).
T2 sequence: T1 sequence with K192R

The target in test [15] is HOXB6 (Homo sapiens, UniProt P17509 132-218, K202E).
HOXB6 (Homo sapiens, UniProt P17509 132-218, K202E), sequence (P17509 132-218 K202E): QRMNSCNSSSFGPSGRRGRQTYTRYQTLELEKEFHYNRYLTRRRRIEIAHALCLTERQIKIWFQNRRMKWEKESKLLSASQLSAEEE
For test [16], the target named is ALX4 (Homo sapiens, UniProt Q9H161 200-286, Q225E).
ALX4 (Homo sapiens, UniProt Q9H161 200-286, Q225E), sequence (Q9H161 200-286 Q225E): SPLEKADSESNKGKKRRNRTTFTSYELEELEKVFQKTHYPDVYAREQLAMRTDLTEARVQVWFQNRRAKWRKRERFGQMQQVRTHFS
Test [17] addresses ALX3 (Homo sapiens, UniProt O95076 139-225, N203Q).
Test [18] has as its target T3, PAX4 (Homo sapiens, UniProt O43316 9-242, R200Q).
T3 sequence: T1 sequence with K192Q

For test [19], the target named is T4, PAX4 (Homo sapiens, UniProt O43316 9-242, F177V).
T4 sequence: T1 sequence with F169V, K192R

The target of test [20] is ALX3 (Homo sapiens, UniProt O95076 139-225).
ALX3 (Homo sapiens, UniProt O95076 139-225), sequence (O95076 139-225): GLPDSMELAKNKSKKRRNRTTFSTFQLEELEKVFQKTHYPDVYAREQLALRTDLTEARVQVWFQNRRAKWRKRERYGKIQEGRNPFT
Test [21] concerns the target T5, PAX4 (Homo sapiens, UniProt O43316 9-242, F177Y).
T5 sequence: T1 sequence with F169Y, K192R

Test [22] deals with ALX3 (Homo sapiens, UniProt O95076 139-225, L168Q).
ALX3 (Homo sapiens, UniProt O95076 139-225, L168Q), sequence (O95076 139-225 L168Q): as the sequence (O95076 139-225) above, with L30Q counted along it
Test [23] has as its target HOXC9 (Homo sapiens, UniProt P31274 178-260, R222W).
Test [24] deals with ALX3 (Homo sapiens, UniProt O95076 139-225, L168V).
ALX3 (Homo sapiens, UniProt O95076 139-225, L168V), sequence (O95076 139-225 L168V): as the sequence (O95076 139-225) above, with L30V counted along it
Test [25] has as its target T6, PAX4 (Homo sapiens, UniProt O43316 9-242, R227W).
T6 sequence: T1 sequence with K192R, R219W

Test [26] has as its target ALX3 (Homo sapiens, UniProt O95076 139-225, N203S).
Test [27] deals with PRRX1 (Homo sapiens, UniProt P54821 80-166).
PRRX1 (Homo sapiens, UniProt P54821 80-166), sequence (P54821 80-166): as the sequence (P54821 80-166 F113S) above, with S34F counted along it
The target in test [28] is PROP1 (Homo sapiens, UniProt O75360 56-141).
PROP1 (Homo sapiens, UniProt O75360 56-141), sequence (O75360 56-141): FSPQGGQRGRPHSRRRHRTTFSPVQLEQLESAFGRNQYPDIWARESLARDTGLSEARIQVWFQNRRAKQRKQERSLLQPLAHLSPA
Test [29] has as its target PROP1 (Homo sapiens, UniProt O75360 56-141, R99H).
Test [30] concerns the target PROP1 (Homo sapiens, UniProt O75360 56-141, F88S).
In test [31] the target is HOXB6 (Homo sapiens, UniProt P17509 132-218).
HOXB6 (Homo sapiens, UniProt P17509 132-218), sequence (P17509 132-218): as the sequence (P17509 132-218 K202E) above, with E71K counted along it
The target of test [32] is HOXC9 (Homo sapiens, UniProt P31274 178-260, K195R).
HOXC9 (Homo sapiens, UniProt P31274 178-260, K195R), sequence (P31274 178-260 K195R): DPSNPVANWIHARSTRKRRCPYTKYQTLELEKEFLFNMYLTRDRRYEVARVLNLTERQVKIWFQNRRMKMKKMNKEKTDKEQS
Test [33] deals with HOXC9 (Homo sapiens, UniProt P31274 178-260).
HOXC9 (Homo sapiens, UniProt P31274 178-260), sequence (P31274 178-260): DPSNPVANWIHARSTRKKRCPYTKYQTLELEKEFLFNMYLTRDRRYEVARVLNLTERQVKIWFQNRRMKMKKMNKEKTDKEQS
Test [34] addresses HOXC9 (Homo sapiens, UniProt P31274 178-260, R193K).
Test [35] concerns the target HOXA4 (Homo sapiens, UniProt Q00056 201-287, R217L).
Test [36] deals with HOXA4 (Homo sapiens, UniProt Q00056 201-287, W262F).
HOXA4 (Homo sapiens, UniProt Q00056 201-287, W262F), sequence (Q00056 201-287 W262F): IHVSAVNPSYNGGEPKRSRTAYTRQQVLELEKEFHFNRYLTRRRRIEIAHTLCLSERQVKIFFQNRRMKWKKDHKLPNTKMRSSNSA

Where a chain is given by its changes, count along the chain named.

HOXB9 (Homo sapiens, UniProt P17482 171-250, R186Q), sequence (P17482 171-250 R186Q): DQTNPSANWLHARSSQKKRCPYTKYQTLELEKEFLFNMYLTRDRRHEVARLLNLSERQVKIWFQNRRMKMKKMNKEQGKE
HOXA7 (Homo sapiens, UniProt P31268 116-202), sequence (P31268 116-202): as the sequence (P31268 116-202 W177C) above, with C62W counted along it
HOXB9 (Homo sapiens, UniProt P17482 171-250, T197M), sequence (P17482 171-250 T197M): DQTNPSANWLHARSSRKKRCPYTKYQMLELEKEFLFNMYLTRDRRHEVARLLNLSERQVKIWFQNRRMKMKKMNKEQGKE
HOXC9 (Homo sapiens, UniProt P31274 178-260, R222W), sequence (P31274 178-260 R222W): as the sequence (P31274 178-260) above, with R45W counted along it
PROP1 (Homo sapiens, UniProt O75360 56-141, F88S), sequence (O75360 56-141 F88S): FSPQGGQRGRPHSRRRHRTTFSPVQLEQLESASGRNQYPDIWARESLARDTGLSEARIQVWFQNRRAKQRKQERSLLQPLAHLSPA
HOXC10 (Homo sapiens, UniProt Q9NYD6 254-340, K271E), sequence (Q9NYD6 254-340 K271E): as the sequence (Q9NYD6 254-340) above, with K18E counted along it
PROP1 (Homo sapiens, UniProt O75360 56-141, R99H), sequence (O75360 56-141 R99H): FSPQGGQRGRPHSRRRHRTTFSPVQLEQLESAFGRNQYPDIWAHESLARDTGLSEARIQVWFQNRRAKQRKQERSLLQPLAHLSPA
HOXD13 (Homo sapiens, UniProt P35453 263-343), sequence (P35453 263-343): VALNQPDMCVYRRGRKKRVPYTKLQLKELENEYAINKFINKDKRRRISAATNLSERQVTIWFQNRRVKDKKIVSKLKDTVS
ALX3 (Homo sapiens, UniProt O95076 139-225, N203Q), sequence (O95076 139-225 N203Q): as the sequence (O95076 139-225) above, with N65Q counted along it
MSX2, sequence (P35548 130-214 R199I): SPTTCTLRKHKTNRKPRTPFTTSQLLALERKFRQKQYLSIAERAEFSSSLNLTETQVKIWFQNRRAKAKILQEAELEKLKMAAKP
ALX4 (Homo sapiens, UniProt Q9H161 200-286), sequence (Q9H161 200-286): as the sequence (Q9H161 200-286 Q225E) above, with E26Q counted along it
HOXD13 (Homo sapiens, UniProt P35453 263-343, T313A), sequence (P35453 263-343 T313A): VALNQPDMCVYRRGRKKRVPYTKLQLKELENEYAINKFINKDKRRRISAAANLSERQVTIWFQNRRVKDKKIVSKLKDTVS
HOXC9 (Homo sapiens, UniProt P31274 178-260, R193K), sequence (P31274 178-260 R193K): as the sequence (P31274 178-260) above, with R16K counted along it
HESX1, sequence (Q9UBX0 95-180 F115L): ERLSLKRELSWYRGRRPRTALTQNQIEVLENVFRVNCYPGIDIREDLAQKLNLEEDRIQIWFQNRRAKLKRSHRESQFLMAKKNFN
HOXA4 (Homo sapiens, UniProt Q00056 201-287, R217L), sequence (Q00056 201-287 R217L): as the sequence (Q00056 201-287 W262F) above, with R17L, F62W counted along it
ALX1, sequence (Q15699 118-204 L144V): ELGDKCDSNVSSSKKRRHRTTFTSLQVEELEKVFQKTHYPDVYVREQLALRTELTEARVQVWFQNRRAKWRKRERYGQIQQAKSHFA
ALX3 (Homo sapiens, UniProt O95076 139-225, N203S), sequence (O95076 139-225 N203S): as the sequence (O95076 139-225) above, with N65S counted along it

Turning to CTATAAAC, the binding signal is 9.58 upbm affinity estimate (log intensity, higher = more binding, comparable within an allelic series) with HOXB9 [1]; 9.84 upbm affinity estimate (log intensity, higher = more binding, comparable within an allelic series) with HOXA7 [2]; 11.5 upbm affinity estimate (log intensity, higher = more binding, comparable within an allelic series) with HOXB9 [3]; 10.9 upbm affinity estimate (log intensity, higher = more binding, comparable within an allelic series) with HOXD13 [4]; 12.2 upbm affinity estimate (log intensity, higher = more binding, comparable within an allelic series) with HOXD13 [5]; 12 upbm affinity estimate (log intensity, higher = more binding, comparable within an allelic series) with HOXD13 [6]. Moreover, the binding signal with HOXB9 [7] was 11.2 upbm affinity estimate (log intensity, higher = more binding, comparable within an allelic series); with HOXA7 [8], 8.92 upbm affinity estimate (log intensity, higher = more binding, comparable within an allelic series).

For the sequence GGTCGTTA, the binding signal was 9.98 upbm affinity estimate (log intensity, higher = more binding, comparable within an allelic series) with HOXB9 [1]; 12.2 upbm affinity estimate (log intensity, higher = more binding, comparable within an allelic series) with HOXC10 [9]; 12.2 upbm affinity estimate (log intensity, higher = more binding, comparable within an allelic series) with HOXC10 [10].

With AGTCGTTA, the binding signal in the test with HOXB9 [1] was 10 upbm affinity estimate (log intensity, higher = more binding, comparable within an allelic series); in the test with HOXC10 [9], 12.2 upbm affinity estimate (log intensity, higher = more binding, comparable within an allelic series); with HOXC10 [10], 12.1 upbm affinity estimate (log intensity, higher = more binding, comparable within an allelic series).

Regarding CTAGGCTC, the binding signal with HOXB9 [1] is 8.49 upbm affinity estimate (log intensity, higher = more binding, comparable within an allelic series); with HOXA7 [2] it was 8.33 upbm affinity estimate (log intensity, higher = more binding, comparable within an allelic series); in the test with HOXB9 [3], 8.52 upbm affinity estimate (log intensity, higher = more binding, comparable within an allelic series); in the test with HOXB9 [7], 8.53 upbm affinity estimate (log intensity, higher = more binding, comparable within an allelic series); with HOXA7 [8], 8.41 upbm affinity estimate (log intensity, higher = more binding, comparable within an allelic series).

Turning to ATAAATTA, the binding signal in the test with HOXB9 [1] is 9.96 upbm affinity estimate (log intensity, higher = more binding, comparable within an allelic series); in the test with ALX4 [11] it was 13.6 upbm affinity estimate (log intensity, higher = more binding, comparable within an allelic series); in the test with PAX4 [12], 11.7 upbm affinity estimate (log intensity, higher = more binding, comparable within an allelic series); in the test with PRRX1 [13], 11.2 upbm affinity estimate (log intensity, higher = more binding, comparable within an allelic series); with PAX4 [14], 12.2 upbm affinity estimate (log intensity, higher = more binding, comparable within an allelic series); in the test with HOXB6 [15], 10 upbm affinity estimate (log intensity, higher = more binding, comparable within an allelic series). For the same sequence, the binding signal with ALX4 [16] was 12.6 upbm affinity estimate (log intensity, higher = more binding, comparable within an allelic series); with ALX1 it was 11.4 upbm affinity estimate (log intensity, higher = more binding, comparable within an allelic series); with ALX3 [17], 8.61 upbm affinity estimate (log intensity, higher = more binding, comparable within an allelic series); in the test with PAX4 [18] it was 11.8 upbm affinity estimate (log intensity, higher = more binding, comparable within an allelic series); in the test with PAX4 [19], 10.7 upbm affinity estimate (log intensity, higher = more binding, comparable within an allelic series); in the test with ALX3 [20] it was 12.3 upbm affinity estimate (log intensity, higher = more binding, comparable within an allelic series). The binding signal in the test with PAX4 [21] is 11 upbm affinity estimate (log intensity, higher = more binding, comparable within an allelic series); with ALX3 [22], 10.2 upbm affinity estimate (log intensity, higher = more binding, comparable within an allelic series); in the test with HOXC9 [23], 11 upbm affinity estimate (log intensity, higher = more binding, comparable within an allelic series); in the test with ALX3 [24], 9.72 upbm affinity estimate (log intensity, higher = more binding, comparable within an allelic series); in the test with HESX1, 7.82 upbm affinity estimate (log intensity, higher = more binding, comparable within an allelic series); in the test with PAX4 [25], 11 upbm affinity estimate (log intensity, higher = more binding, comparable within an allelic series). The binding signal is 8.71 upbm affinity estimate (log intensity, higher = more binding, comparable within an allelic series) in the test with ALX3 [26] and 13.3 upbm affinity estimate (log intensity, higher = more binding, comparable within an allelic series) with PRRX1 [27].

For the sequence GGTGGAGA, the binding signal is 8.58 upbm affinity estimate (log intensity, higher = more binding, comparable within an allelic series) with HOXB9 [1]; 9.03 upbm affinity estimate (log intensity, higher = more binding, comparable within an allelic series) in the test with HOXB6 [15]; 8.51 upbm affinity estimate (log intensity, higher = more binding, comparable within an allelic series) in the test with HOXB9 [3]; 6.89 upbm affinity estimate (log intensity, higher = more binding, comparable within an allelic series) with PROP1 [28]; 6.82 upbm affinity estimate (log intensity, higher = more binding, comparable within an allelic series) with PROP1 [29]; 8.56 upbm affinity estimate (log intensity, higher = more binding, comparable within an allelic series) in the test with HOXB9 [7]. Moreover, the binding signal with PROP1 [30] was 6.65 upbm affinity estimate (log intensity, higher = more binding, comparable within an allelic series); with HOXB6 [31], 9.09 upbm affinity estimate (log intensity, higher = more binding, comparable within an allelic series).

With ATTAATAC, the binding signal was 10.1 upbm affinity estimate (log intensity, higher = more binding, comparable within an allelic series) with HOXB9 [1]; 11.8 upbm affinity estimate (log intensity, higher = more binding, comparable within an allelic series) in the test with PAX4 [12]; 12.2 upbm affinity estimate (log intensity, higher = more binding, comparable within an allelic series) with PAX4 [14]; 10.1 upbm affinity estimate (log intensity, higher = more binding, comparable within an allelic series) with HOXB6 [15]; 11.8 upbm affinity estimate (log intensity, higher = more binding, comparable within an allelic series) with PAX4 [18]; 10.6 upbm affinity estimate (log intensity, higher = more binding, comparable within an allelic series) with PAX4 [19]. The binding signal with PAX4 [21] is 11.1 upbm affinity estimate (log intensity, higher = more binding, comparable within an allelic series); in the test with PAX4 [25] it was 11.1 upbm affinity estimate (log intensity, higher = more binding, comparable within an allelic series).

In the case of GCCGGAGC, the binding signal in the test with HOXB9 [1] was 8.56 upbm affinity estimate (log intensity, higher = more binding, comparable within an allelic series); in the test with PRRX1 [13], 9.3 upbm affinity estimate (log intensity, higher = more binding, comparable within an allelic series); with HOXB9 [3] it was 8.68 upbm affinity estimate (log intensity, higher = more binding, comparable within an allelic series); with HOXB9 [7] it was 8.69 upbm affinity estimate (log intensity, higher = more binding, comparable within an allelic series); with PRRX1 [27], 9.61 upbm affinity estimate (log intensity, higher = more binding, comparable within an allelic series).

Take GCCTTCCC: the binding signal was 8.39 upbm affinity estimate (log intensity, higher = more binding, comparable within an allelic series) with HOXB9 [1]; 9.49 upbm affinity estimate (log intensity, higher = more binding, comparable within an allelic series) in the test with HOXC9 [32]; 8.31 upbm affinity estimate (log intensity, higher = more binding, comparable within an allelic series) with HOXB9 [3]; 9.55 upbm affinity estimate (log intensity, higher = more binding, comparable within an allelic series) in the test with HOXC9 [33]; 9.63 upbm affinity estimate (log intensity, higher = more binding, comparable within an allelic series) with HOXC9 [34]; 6.64 upbm affinity estimate (log intensity, higher = more binding, comparable within an allelic series) in the test with PROP1 [28]. Also, the binding signal was 6.59 upbm affinity estimate (log intensity, higher = more binding, comparable within an allelic series) in the test with PROP1 [29]; 8.38 upbm affinity estimate (log intensity, higher = more binding, comparable within an allelic series) with HOXB9 [7]; 9.61 upbm affinity estimate (log intensity, higher = more binding, comparable within an allelic series) in the test with HOXC9 [23]; 6.59 upbm affinity estimate (log intensity, higher = more binding, comparable within an allelic series) in the test with PROP1 [30].

AATTACCA: the binding signal with HOXB9 [1] was 10.1 upbm affinity estimate (log intensity, higher = more binding, comparable within an allelic series); in the test with HOXA7 [2], 11.2 upbm affinity estimate (log intensity, higher = more binding, comparable within an allelic series); with PRRX1 [13] it was 11.1 upbm affinity estimate (log intensity, higher = more binding, comparable within an allelic series); with HOXB6 [15], 9.98 upbm affinity estimate (log intensity, higher = more binding, comparable within an allelic series); with HOXA4 [35] it was 11.9 upbm affinity estimate (log intensity, higher = more binding, comparable within an allelic series); in the test with MSX2, 12.2 upbm affinity estimate (log intensity, higher = more binding, comparable within an allelic series). The binding signal in the test with HOXA7 [8] is 8.87 upbm affinity estimate (log intensity, higher = more binding, comparable within an allelic series); with HOXA4 [36], 11.4 upbm affinity estimate (log intensity, higher = more binding, comparable within an allelic series); in the test with HOXB6 [31] it was 11.7 upbm affinity estimate (log intensity, higher = more binding, comparable within an allelic series).

Source of the values: PMC11006913.
